The values below come from the supplement of paper PMC10037445.

The full ranking holds about 2,900 compounds; the median of “NF-kB SEAP reporter activity, fold change vs agonist alone” is about 0.99, and the highest 2% start at about 2.6. This is one part of a sample in which the highest values are shown more often than they occur.

Test [1] deals with RAW-Dual. Kind of test: NF-kB SEAP reporter activity, fold change vs agonist alone; cytotoxicity flag (confluency mask): not cytotoxic; higher = enhanced NF-kB activity. The procedure, abridged: (§1)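 Library stock was pin-tooled at 50 nL into 384-well plates of RAW-Dual macrophages (50,000 cells/well, DMEM), followed 1 h later by a PRR agonist, and the cells were kept at 37 °C, 5% CO2. Supernatant collected after 20 hours was read for IRF by QuantiLuc luminescence and for NF-κB by QuantiBlue absorbance at 620 nm. Reporter activity is fold change over agonist-alone wells, and a well counted as cytotoxic when its IncuCyte confluency was below 70% of agonist controls in both mask sets.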

Test [2] has as its system RAW-Dual. Kind of test: NF-kB SEAP reporter activity, fold change vs agonist alone; cytotoxicity flag (confluency mask): cytotoxic (confluency <70% of control); higher = enhanced NF-kB activity. The gist of the method: as §1
The test system of test [3] is RAW-Dual. Description: NF-kB SEAP reporter activity, fold change vs agonist alone; higher = enhanced NF-kB activity. The gist of the method: as §1
Where [4] appears, read: agonist: ODN 1826 (TLR9) 0.5 ug/mL.
Setting [5] is: agonist: Pam2CSK4 (TLR2/6) 0.1 ug/mL.
[6] abbreviates: agonist: Pam3CSK4 (TLR2/1) 0.1 ug/mL.
Where [7] appears, read: library stock concentration (final ~1000-fold dilution): 10 mM, cytotoxicity flag (confluency mask): not cytotoxic, agonist: Imiquimod (TLR7) […].
Where [8] appears, read: library stock concentration (final ~1000-fold dilution): 10 mM, cytotoxicity flag (confluency mask): not cytotoxic, agonist: MPLA (TLR4) […].
[9] abbreviates: library stock concentration (final ~1000-fold dilution): 10 mM, cytotoxicity flag (confluency mask): cytotoxic (confluency <70% of control), agonist: Imiquimod (TLR7) […].
[10] abbreviates: library stock concentration (final ~1000-fold dilution): 10 mM, cytotoxicity flag (confluency mask): cytotoxic (confluency <70% of control), agonist: MPLA (TLR4) […].

For the compound `COc1cc(N2CCN(C)CC2)ccc1Nc1nccc(-c2cn(C)c3cnccc23)n1` (library stock concentration (final ~1000-fold dilution): 10 mM), the “NF-kB SEAP reporter activity” value in the test with RAW-Dual [1] (agonist: LPS (TLR4) 0.1 ug/mL) was 1.02; with RAW-Dual [1] (setting [4]) it was 0.192; in the test on RAW-Dual [1] (setting [5]), 1.14; in the test on RAW-Dual [1] (setting [6]) it was 1.44.
Regarding `Nc1ncc(-c2ccnc(Nc3ccncc3)n2)c(CC2CC2)n1` (library stock concentration (final ~1000-fold dilution): 10 mM), the “NF-kB SEAP reporter activity” value came out at 4.89 in the test on RAW-Dual [2] (agonist: LPS (TLR4) 0.1 ug/mL), 0.424 in the test with RAW-Dual [2] (setting [4]), 0.975 in the test with RAW-Dual [2] (setting [5]) and 1.51 in the test with RAW-Dual [2] (setting [6]).
As for `CC(C)(O)CNc1ncc(-c2ccnc(Nc3ccncc3)n2)c(CC2CC2)n1`, the results for the “NF-kB SEAP reporter activity” value with RAW-Dual [3] (setting [7]) and in the test on RAW-Dual [3] (setting [8]) were 0.914 and 2.18, respectively.
Regarding `CCNC1CC(C)S(=O)(=O)c2sc(S(N)(=O)=O)cc21.Cl` (stereo not given) (library stock concentration (final ~1000-fold dilution): 10 mM water), the “NF-kB SEAP reporter activity” value in the test with RAW-Dual [1] (agonist: LPS (TLR4) 0.1 ug/mL) turned out to be 1.49; in the test with RAW-Dual [1] (setting [4]), 1.13; with RAW-Dual [1] (setting [5]), 1.09; in the test on RAW-Dual [1] (setting [6]), 0.997.
For the compound `CCNC1CC(C)S(=O)(=O)c2sc(S(N)(=O)=O)cc21.Cl` (stereo not given), the “NF-kB SEAP reporter activity” value was found to be 0.908 with RAW-Dual [3] (library stock concentration (final ~1000-fold dilution): 10 mM water, cytotoxicity flag (confluency mask): not cytotoxic, agonist: Imiquimod (TLR7) […]) and 0.982 in the test on RAW-Dual [3] (library stock concentration (final ~1000-fold dilution): 10 mM water, cytotoxicity flag (confluency mask): not cytotoxic, agonist: MPLA (TLR4) […]).
On to `CCc1ccc(OCc2ccccc2C(=O)Nc2ccc3nc(C)cc(N)c3c2)cc1.Cl`, for which the “NF-kB SEAP reporter activity” value in the test with RAW-Dual [3] (setting [9]) was 0.265; in the test on RAW-Dual [3] (setting [10]), 0.216.
Turning to `CCc1ccc(OCc2ccccc2C(=O)Nc2ccc3nc(C)cc(N)c3c2)cc1.Cl` (library stock concentration (final ~1000-fold dilution): 10 mM), the “NF-kB SEAP reporter activity” value with RAW-Dual [2] (agonist: LPS (TLR4) 0.1 ug/mL) amounted to 0.212; with RAW-Dual [2] (setting [4]), 0.198; in the test on RAW-Dual [2] (setting [5]), 0.0939; in the test with RAW-Dual [2] (setting [6]), 0.336.
Take `CCCN1CCCCC1C(=O)Nc1c(C)cccc1C` (stereo not given) (library stock concentration (final ~1000-fold dilution): 10 mM): the “NF-kB SEAP reporter activity” value in the test on RAW-Dual [1] (agonist: LPS (TLR4) 0.1 ug/mL) was found to be 1.03; in the test with RAW-Dual [1] (setting [4]), 1.03; in the test with RAW-Dual [1] (setting [5]), 0.952; in the test with RAW-Dual [1] (setting [6]) it was 1.06.
For `CCCN1CCCCC1C(=O)Nc1c(C)cccc1C` (stereo not given), in the test with RAW-Dual [3] (setting [8]), the “NF-kB SEAP reporter activity” value stood at 1.09.
`Cc1ccc(C(=O)N(CCCN)C(c2nc3cc(Cl)ccc3c(=O)n2Cc2ccccc2)C(C)C)cc1` (stereo not given): the results for the “NF-kB SEAP reporter activity” value in the test with RAW-Dual [3] (setting [9]) and with RAW-Dual [3] (setting [10]) were 1.41 and 0.878, respectively.
Consider `Cc1ccc(C(=O)N(CCCN)C(c2nc3cc(Cl)ccc3c(=O)n2Cc2ccccc2)C(C)C)cc1` (stereo not given) (library stock concentration (final ~1000-fold dilution): 10 mM), for which the “NF-kB SEAP reporter activity” value with RAW-Dual [2] (agonist: LPS (TLR4) 0.1 ug/mL) came out at 0.331; in the test on RAW-Dual [2] (setting [4]) it was 0.254; in the test on RAW-Dual [2] (setting [5]), 0.0886; in the test with RAW-Dual [2] (setting [6]), 0.27.
With `COC1C(=O)C2(C)C(OC)CC3OCC3(OC(C)=O)C2C(OC(=O)c2ccccc2)C2(O)CC(OC(=O)C(O)C(NC(=O)OC(C)(C)C)c3ccccc3)C(C)=C1C2(C)C` (stereo not given) (library stock concentration (final ~1000-fold dilution): 10 mM), the “NF-kB SEAP reporter activity” value is 1.71 in the test with RAW-Dual [1] (agonist: LPS (TLR4) 0.1 ug/mL), 1.2 in the test with RAW-Dual [1] (setting [4]), 1.01 in the test with RAW-Dual [1] (setting [5]) and 0.912 in the test with RAW-Dual [1] (setting [6]).
For `COC1C(=O)C2(C)C(OC)CC3OCC3(OC(C)=O)C2C(OC(=O)c2ccccc2)C2(O)CC(OC(=O)C(O)C(NC(=O)OC(C)(C)C)c3ccccc3)C(C)=C1C2(C)C` (stereo not given), the “NF-kB SEAP reporter activity” value with RAW-Dual [3] (setting [7]) stood at 1.57; with RAW-Dual [3] (setting [8]), 1.25.
The like results for `Oc1ccc(Nc2nc(-c3ccc(Cl)cc3)cs2)cc1` were, in that order, 0.665 and 0.836.
Take `O=C(NCc1cccc(O)c1)Nc1nc(-c2ccncc2)cs1`: the “NF-kB SEAP reporter activity” value with RAW-Dual [3] (setting [7]) worked out at 1.3; with RAW-Dual [3] (setting [8]), 1.45.
Regarding `Cc1cccc(Nc2nc(-c3ccncc3)cs2)c1` (library stock concentration (final ~1000-fold dilution): 10 mM), the “NF-kB SEAP reporter activity” value with RAW-Dual [1] (agonist: LPS (TLR4) 0.1 ug/mL) came out at 2.85; in the test with RAW-Dual [1] (setting [4]), 1.3; in the test with RAW-Dual [1] (setting [5]), 0.662; with RAW-Dual [1] (setting [6]), 1.
As to `O=C(NCc1cccc(O)c1)Nc1nc(-c2ccncc2)cs1` (library stock concentration (final ~1000-fold dilution): 10 mM), the “NF-kB SEAP reporter activity” value is 1.01 with RAW-Dual [1] (agonist: LPS (TLR4) 0.1 ug/mL), 1.21 with RAW-Dual [1] (setting [4]), 1.24 in the test with RAW-Dual [1] (setting [5]) and 1.88 in the test on RAW-Dual [1] (setting [6]).
Turning to `Oc1ccc(Nc2nc(-c3ccc(Cl)cc3)cs2)cc1` (library stock concentration (final ~1000-fold dilution): 10 mM), the “NF-kB SEAP reporter activity” value in the test with RAW-Dual [1] (agonist: LPS (TLR4) 0.1 ug/mL) was determined as 0.311; in the test with RAW-Dual [1] (setting [4]) it was 0.27; in the test on RAW-Dual [1] (setting [5]) it was 0.227; in the test on RAW-Dual [1] (setting [6]), 0.157.
On to `Cc1cccc(Nc2nc(-c3ccncc3)cs2)c1`, for which the figures for the “NF-kB SEAP reporter activity” value in the test with RAW-Dual [3] (setting [7]) and in the test on RAW-Dual [3] (setting [8]) were 1.89 and 2.08, respectively.
Consider `CCCOc1ccc(S(=O)(=O)NCCC2CCCN2C)cc1-c1nc(=O)c2c([nH]1)c(CCC)nn2C` (stereo not given), for which the figures for the “NF-kB SEAP reporter activity” value with RAW-Dual [3] (setting [7]) and with RAW-Dual [3] (setting [8]) were 1.42 and 1.28, respectively.
On to `CCCOc1ccc(S(=O)(=O)NCCC2CCCN2C)cc1-c1nc(=O)c2c([nH]1)c(CCC)nn2C` (stereo not given) (library stock concentration (final ~1000-fold dilution): 10 mM), for which the “NF-kB SEAP reporter activity” value in the test on RAW-Dual [1] (agonist: LPS (TLR4) 0.1 ug/mL) was 1.02; in the test with RAW-Dual [1] (setting [4]), 0.517; in the test on RAW-Dual [1] (setting [5]), 0.99; in the test on RAW-Dual [1] (setting [6]) it was 1.14.
As for `COc1cc(F)c(F)c(Nc2ccc(I)cc2F)c1NS(=O)(=O)C1(CC(O)CO)CC1` (stereo not given), the “NF-kB SEAP reporter activity” value in the test with RAW-Dual [3] (setting [7]) was 0.885; with RAW-Dual [3] (setting [8]), 0.968.
As for `COc1cc(F)c(F)c(Nc2ccc(I)cc2F)c1NS(=O)(=O)C1(CC(O)CO)CC1` (stereo not given) (library stock concentration (final ~1000-fold dilution): 10 mM), the “NF-kB SEAP reporter activity” value is 1.01 with RAW-Dual [1] (agonist: LPS (TLR4) 0.1 ug/mL), 0.915 in the test on RAW-Dual [1] (setting [4]), 0.342 in the test with RAW-Dual [1] (setting [5]) and 0.427 in the test with RAW-Dual [1] (setting [6]).
As for `Cl.Cl.Fc1ccc(C(c2ccc(F)cc2)N2CCN(C/C=C/c3ccccc3)CC2)cc1` (library stock concentration (final ~1000-fold dilution): 10 mM), the “NF-kB SEAP reporter activity” value amounted to 2.45 in the test with RAW-Dual [1] (agonist: LPS (TLR4) 0.1 ug/mL), 1.44 in the test with RAW-Dual [1] (setting [4]), 0.829 with RAW-Dual [1] (setting [5]) and 1.09 in the test on RAW-Dual [1] (setting [6]).
Take `Cl.Cl.Fc1ccc(C(c2ccc(F)cc2)N2CCN(C/C=C/c3ccccc3)CC2)cc1`: the “NF-kB SEAP reporter activity” value in the test on RAW-Dual [3] (setting [7]) is 1.99; with RAW-Dual [3] (setting [8]) it was 1.65.
